Experimental data published in PubChem BioAssay (NCATS).
Results filed as inconclusive are left out. Active and inactive are the calls of the source. Unless noted, calls come from the whole dose curve; as a rule, active = well fitted curve in the direction sought with a large enough effect; inconclusive = small, poorly fitted or top-dose-only effect, or another doubt; inactive = no such curve, though single readings can be large; an effect the other way counts as inactive or inconclusive.

Key:
[1] = qHTS for Inhibitors of Plasmodium falciparum (DD2) proliferation (AID 504314);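 note: parasite DNA measured by SYBR Green fluorescence after red cell lysis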
Procedure, shortened: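 Fluorescence read-out (ex 485/em 535 nm) of SYBR Green-stained parasite DNA quantifies intraerythrocytic growth. Cultures at 0.3% parasitemia and 2.5% hematocrit were treated for 72 h; data normalized to DMSO and 0.29 uM artemisinin wells.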

[2] = qHTS for Inhibitors of Plasmodium falciparum (GB4) proliferation (AID 504315); note: nearly all actives have a fitted effect of over 50% in size
Procedure, shortened: (§1)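 Erythrocytes infected with P. falciparum line (0.3% parasitemia, 2.5% hematocrit final) incubated with compounds 72 h at 37 °C, 5% CO2; SYBR Green lysis buffer added, fluorescence read next day. Normalized to 0.29 uM artemisinin and DMSO.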

[3] = qHTS for Inhibitors of Plasmodium falciparum (7G8) proliferation (AID 504316); note: series mostly up to about 6.7 µM; nearly all actives have a fitted effect of over 65% in size
Procedure, shortened: as §1

[4] = qHTS for Inhibitors of Plasmodium falciparum (HB3) proliferation (AID 504318); note: nearly all actives have a fitted effect of over 60% in size
Procedure, shortened: as §1

[5] = qHTS for Inhibitors of Plasmodium falciparum (CP250) proliferation (AID 504320)
Procedure, shortened: as §1

[6] = biological target: Mitogen-activated protein kinase 10 (Mus musculus) (UniProt Q61831); assay: JNK3 AlphaScreen Assay (AID 530; active = well fitted curve in either direction with a large enough effect, not every such curve was filed as active;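 note: kinase came from lysate of stimulated human HepG2 cells; signal reports phosphorylation of biotinylated GST-cJun 1-79 at Ser73 with 10 µM ATP; series mostly up to about 57 µM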)
Procedure, shortened: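 qHTS format: compounds tested as titrations against IL-1beta/TNF-alpha-activated HepG2 lysate JNK3 with biotin-GST-cJun substrate and 10 uM ATP at room temperature. Loss of anti-phospho-cJun AlphaScreen signal indicates inhibition.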

[7] = biological target: 3',5'-cyclic-AMP phosphodiesterase 4B (Homo sapiens) (UniProt Q07343); assay: qHTS Assay for Inhibitors of PDE-IV (AID 607; active = well fitted activation curve with a large enough effect in the main read-out, with a control signal flat, not every such curve was filed as active)
Procedure, shortened: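 Live HEK293 cells with a modified cyclic nucleotide-gated (CNG) channel report intracellular cAMP via membrane-potential dye fluorescence (ex 535/em 590 nm). Endogenous PDE-IV was targeted. Compounds were tested at up to 22.9 uM final; RO 20-1724 100 uM served as control.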

Measured: Potency

3',5'-cyclic-AMP phosphodiesterase 4B (Homo sapiens), sequence (Q07343 whole entry, looked up): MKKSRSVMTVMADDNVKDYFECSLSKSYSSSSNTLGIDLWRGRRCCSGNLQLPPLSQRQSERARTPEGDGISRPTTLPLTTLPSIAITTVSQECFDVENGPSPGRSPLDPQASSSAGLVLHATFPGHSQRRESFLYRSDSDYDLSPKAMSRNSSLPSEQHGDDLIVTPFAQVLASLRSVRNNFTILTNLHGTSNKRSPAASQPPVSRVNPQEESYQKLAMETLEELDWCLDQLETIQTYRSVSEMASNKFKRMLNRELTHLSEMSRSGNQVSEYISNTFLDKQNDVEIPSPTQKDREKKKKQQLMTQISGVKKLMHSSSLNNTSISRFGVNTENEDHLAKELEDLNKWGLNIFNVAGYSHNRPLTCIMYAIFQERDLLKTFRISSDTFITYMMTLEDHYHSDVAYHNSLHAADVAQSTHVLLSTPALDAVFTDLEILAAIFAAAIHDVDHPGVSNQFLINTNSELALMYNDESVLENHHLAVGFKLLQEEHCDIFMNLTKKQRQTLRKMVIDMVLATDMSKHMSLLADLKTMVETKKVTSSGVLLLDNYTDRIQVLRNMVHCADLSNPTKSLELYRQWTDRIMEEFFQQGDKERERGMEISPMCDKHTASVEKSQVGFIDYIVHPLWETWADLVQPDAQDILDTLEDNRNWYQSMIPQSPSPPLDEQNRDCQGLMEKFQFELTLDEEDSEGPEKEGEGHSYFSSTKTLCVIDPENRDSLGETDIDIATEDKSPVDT

C=CCOC(=O)N[C@@H](c1ccc(Br)cc1)C(C(C)=O)C(C)=O
not listed: [6] | [7]
inactive: all other assays above

COC(=O)[C@@H]1[C@@H](C)N(Cc2ccccc2)C(=O)N[C@H]1c1ccccc1
inactive: [1] | [2] | [4] | [5]

CCN1C(=O)N[C@@H](CCc2ccccc2)[C@H](C(=O)OC)[C@H]1C
not listed: [6] | [7]
inactive: all other assays above

COC/C=C/C1=CC2=CC(=O)C(C)(OC(=O)c3cnc4ccccc4n3)C(=O)C2=CN1C1CCCCC1 (stereo unspecified)
not listed: [6] | [7]
inactive: all other assays above

Cc1ccc(S(=O)(=O)N[C@@H]2COC(=O)[C@@H](C)COC(=O)CC=C[C@H]2C)cc1
inactive: [1] | [2] | [4] | [5]

CC(=O)c1ccc([C@@H]2C=C[C@H](O)[C@@H](CO)O2)cc1
not listed: [6] | [7]
inactive: all other assays above

COC(=O)CCC(=O)OC1(C)C(=O)C=C2C=C(C3CC3)N(CCCCO)C=C2C1=O (stereo unspecified)
inactive: [1] | [2] | [4] | [5]

COC(=O)[C@H]1C[C@@H]1[C@H](NS(=O)(=O)c1ccc(-c2ccccc2)cc1)c1ccccc1
inactive: [6]

COC(=O)C1=C(C)N(Cc2ccccc2)C(=O)NC1c1ccco1 (stereo unspecified)
inactive: [1] | [2] | [4] | [5]

COC(=O)CC1c2ccccc2C=C(C)N1C(=O)OC (stereo unspecified)
inactive: [1] | [2] | [4] | [5]

O=C(NCc1ccccc1)[C@H]1C[C@@H]1[C@H](NP(=O)(c1ccccc1)c1ccccc1)c1ccccc1
inactive: [6] | [7]

O=C(NCCF)[C@H]1C[C@@H]1[C@H](NP(=O)(c1ccccc1)c1ccccc1)c1ccccc1
inactive: [6] | [7]

COC(=O)C1=C(C(=O)OC)[C@@H]2N(Cc3ccccc3)c3ccccc3[C@@]23C[C@@H](C(=O)OC)N(C(=O)NCCBr)C3=N1
inactive: [1] | [2] | [4] | [5]

COCCN1C(=O)N[C@@H](c2cccc(F)c2)C(C(C)=O)=C1C
inactive: [1] | [2] | [4] | [5]

CCN(CC)CCCN1C=C2C(=O)C(C)(OC(=O)CCC(=O)OC)C(=O)C=C2C=C1C1CC1 (stereo unspecified)
inactive: [1] | [2] | [4] | [5]

COc1ccc(C2=CC3=C(Br)C(=O)C(C)(OC(=O)c4cnc5ccccc5n4)C(=O)C3=CO2)cc1 (stereo unspecified)
inactive: [1] | [2] | [4] | [5]

COC(=O)C1=C(C(=O)OC)[C@@H]2N(C)c3ccccc3[C@@]23C[C@@H](C(=O)OC)N(C(=O)C2CCC2)C3=N1
inactive: [1] | [2] | [4] | [5]

CO[C@@H]1/C=C\O[C@]2(C)Oc3c(C)c(O)c4c(O)c(c(/C=N\N5CCN(C)CC5)c(O)c4c3C2=O)NC(=O)/C(C)=C\C=C/[C@H](C)[C@H](O)[C@H](C)[C@H](O)[C@H](C)[C@H](OC(C)=O)[C@@H]1C
inactive: [7]

COC(=O)C1=C(C(=O)OC)[C@@H]2N(C)c3ccccc3[C@@]23C[C@@H](CO)N(C(=O)c2ccco2)C3=N1
inactive: [1] | [2] | [4] | [5]

COC(=O)[C@@]1(Cc2ccc(OC)cc2)[C@H]2c3cc(C(=O)N4CCCC4)n(CCSCCO)c3C[C@H]2CN1C(=O)c1ccccc1
inactive: [6] | [7]

O=C(NCc1ccccc1)[C@@H]1C[C@H]1[C@@H](NP(=O)(c1ccccc1)c1ccccc1)c1ccccc1
inactive: [6] | [7]

COC(=O)CCC(=O)OC1(C)C(=O)C2=CN(CCc3ccccn3)C(c3ccc(OC)cc3)=CC2=C(Br)C1=O (stereo unspecified)
inactive: [1] | [2] | [4] | [5]

CC#CCN1c2ccccc2[C@]23C[C@@H](C(=O)OC)N(S(=O)(=O)c4cccs4)C2=NC(C(=O)OC)=C(C(=O)OC)[C@H]13
inactive: [1] | [2] | [4] | [5]

CCOC(=O)CNC(=O)O[C@@H]1C(=O)c2cc(OC)ccc2O[C@H]1c1ccc(OC)c(Br)c1
inactive: [1] | [2] | [4] | [5]

C[C@H]1Cc2c(COc3ccccc3)nc3c(c2CO1)CN(C(=O)NCCc1c[nH]c2ccccc12)CC3
inactive: [1] | [2] | [4] | [5]

COCCN1C(=O)N(C)[C@@H](c2ccccc2)C(C(C)=O)=C1C
inactive: [1] | [2] | [4] | [5]

COC/C=C/C1=CC2=CC(=O)C(C)(OC(=O)c3cnc4ccccc4n3)C(=O)C2=CN1CCN1CCOCC1 (stereo unspecified)
inactive: [1] | [2] | [4] | [5]

Fc1ccccc1-c1nc(-c2ccccc2)oc1NC1CCCCC1
inactive: [1] | [2] | [4] | [5]

CCCCc1nc2c(c3c1C[C@H](C)OC3)CN(S(=O)(=O)c1ccc(C#N)cc1)CC2
inactive: [1] | [2] | [4] | [5]

COC(=O)C1=C(C(=O)OC)[C@@H]2N(Cc3ccccc3)c3ccccc3[C@@]23C[C@@H](C(=O)OC)N(C(C)=O)C3=N1
inactive: [1] | [2] | [4] | [5]

CC1(OC(=O)CCc2ccccc2)C(=O)C=C2C=C(c3ccc(C#N)cc3)N(C3CC3)C=C2C1=O (stereo unspecified)
inactive: [1] | [2] | [4] | [5]

COC(=O)[C@@H]1C[C@H]1[C@@H](NS(=O)(=O)c1ccc(-c2ccccc2)cc1)c1ccccc1
inactive: [6] | [7]

Cc1ccccc1Nc1oc(-c2ccccc2)nc1-c1ccc(C(F)(F)F)cc1
inactive: [1] | [2] | [4] | [5]

COCCN1C(=O)N[C@@H](c2cccc(C(F)(F)F)c2)[C@@H](C(=O)OC)[C@H]1C
inactive: [1] | [2] | [4] | [5]

COCCN1C(=O)N[C@@H](c2ccccc2)[C@@H](C(=O)OC)[C@H]1C
inactive: [1] | [2] | [4] | [5]

CCOC(=O)CN1C(=O)N[C@@H](CCc2ccccc2)C(C(C)=O)=C1C
inactive: [1] | [2] | [4] | [5]

C=CCN1C=C2C(=O)C(C)(OC(=O)CCC(=O)OC)C(=O)C=C2C=C1C1CC1 (stereo unspecified)
inactive: [1] | [2] | [4] | [5]

COC(=O)CCCC1=CC2=C(c3ccccc3)C(=O)C(C)(OC(=O)C3CCCC3)C(=O)C2=CN1CC1CC1 (stereo unspecified)
inactive: [1] | [2] | [4] | [5]

COC(=O)C1=C(C(=O)OC)[C@@H]2N(C)c3ccccc3[C@@]23C[C@@H](C(=O)OC)N(C(=O)CC(C)C)C3=N1
inactive: [1] | [2] | [4] | [5]

COC(=O)CCC(=O)OC1(C)C(=O)C2=CN(Cc3ccccc3)C(c3ccc(OC)cc3)=CC2=C(Br)C1=O (stereo unspecified)
inactive: [1] | [2] | [4] | [5]

COC(=O)C1=C(C(=O)OC)[C@@H]2Nc3ccccc3[C@@]23C[C@@H](C(=O)OC)N(C(C)=O)C3=N1
inactive: [1] | [2] | [4] | [5]

C=CC1=C2C=C(C3CC3)N(CCCCO)C=C2C(=O)C(C)(OC(=O)c2ccco2)C1=O (stereo unspecified)
inactive: [1] | [2] | [4] | [5]

CCOC(=O)CN1C(=O)N[C@@H](c2ccco2)C(C(=O)OC)=C1C
inactive: [1] | [2] | [4] | [5]

CC1(OC(=O)CCc2ccccc2)C(=O)C=C2C=C(c3ccc(C#N)cc3)N(Cc3ccccc3)C=C2C1=O (stereo unspecified)
inactive: [1] | [2] | [5]

C[C@H]1Cc2c(COc3ccccc3)nc3c(c2CO1)CN(C(=O)Nc1cccc(C#N)c1)CC3
inactive: [1] | [2] | [4] | [5]

COC(=O)CCCC1=CC2=C(c3ccccc3)C(=O)C(C)(OC(=O)C3CCCC3)C(=O)C2=CN1C(CO)CO (stereo unspecified)
inactive: [1] | [2] | [4] | [5]
